Experimental data reported in PubChem BioAssay AID1259343 (VanderVen Lab, College of Veterinary Medicine, Cornell …, 2017).
About 2,900 (47%) of roughly 6,200 compounds were called active. So high a share suggests a set chosen from earlier hits. This is one part of the list. A number with no mark means an inactive call. No stated cut-off is given here; in the data, active means inhibition above about 50%; inactive means the rest.

Assay: Mycobacterium tuberculosis growth inhibition, primary screen (AID 1259343)
Details: inhibition: at 10 µM, stronger effect = higher value; outcome: 10 uM

Row | Structure (SMILES) | inhibition
1 | Cc1cc(Cl)ccc1OC(C)c1nnc(SCCC2CCCCC2)o1 (centres undefined) | 10.5%
2 | CC(NC(=O)CCC1CCCO1)c1ccc(Cl)s1 (centres undefined) | 21.7%
3 | CC(C)(C)C1CCC(=NNc2ccc([N+](=O)[O-])cc2)CC1 (centres undefined) | -18.8%
4 | COc1ccccc1Nc1ncc([N+](=O)[O-])cc1[N+](=O)[O-] | 101% (active)
5 | CCCCOc1ccc(C(=O)Nc2cc(C)nn2-c2nc(CCC)cc(=O)[nH]2)cc1 | 101% (active)
6 | Brc1ccccc1OCc1cnn(-c2ccccc2)n1 | 21.9%
7 | CCC(C)C(=O)Nc1ccc(Cl)c2cccnc12 (centres undefined) | -29.8%
8 | Cc1ccc(C(=O)N2CCCN(C(=O)OC(C)(C)C)CC2)cc1S(C)(=O)=O | 74.7% (active)
9 | O=S(=O)(C1=Cc2ccccc2CC1)N1CCC2CCCCC2C1 (centres undefined) | 21.1%
10 | CCCC(Nc1nc(-c2cccnc2)nc2c1cnn2C)c1cccs1 (centres undefined) | 27.3%
11 | O=C1C=CC(=O)N1c1cc(Cl)c(Cl)cc1Cl | 11.4%
12 | CCOc1ccccc1NC(=O)Nc1ccc(Nc2cc(OC(C)C)nc(C)n2)cc1 | 14.6%
13 | CC1(C)CC(=O)C(Sc2ccc(Br)cc2)=C(O)C1 | 57.1% (active)
14 | S=c1nc[nH]c2c1nnn2Cc1ccc(Cl)cc1 | 78.3% (active)
15 | c1csc(-c2nnc(SCc3ccc4c(c3)OCO4)n2C2CC2)c1 | -34.7%
16 | Cc1ccn(C(=O)Cc2csc(-c3ccccn3)n2)c(=NC2CCCCC2)c1 | -7.81%
17 | COCCn1c(=S)[nH]c2sc3c(c2c1=O)CCC(C)C3 (centres undefined) | -21.7%
18 | Clc1cc(CSc2nnnn2C2CCCC2)cc2c1OCCO2 | -23.6%
19 | Nc1nc(Cl)nc2c1ncn2[C@@H]1O[C@H](CO)[C@@H](O)[C@H]1O | 80.5% (active)
20 | O=C(CSc1ncnc2c1nnn2Cc1ccccc1)OCc1ccccc1 | -35.2%
21 | COc1cc(OC)c2c(=O)c(-c3ccccc3)coc2c1 | 70.5% (active)
22 | CN(C1CCCCC1)S(=O)(=O)c1ccc2ccccc2c1 | 38.7%
23 | Fc1ccccc1OCC1CCCN(Cc2nc(-c3cccs3)no2)C1 (centres undefined) | 47%
24 | C=CCn1cnnc1SCC(=O)Nc1ccc(Br)c(C)c1 | 101% (active)
25 | CCc1c(C)nc(-n2nc(C)cc2NC(=O)Cc2ccc(OC)cc2)[nH]c1=O | 99.1% (active)
26 | C=CCNC(=O)c1cccc(I)c1 | -37.8%

Row | Structure (SMILES) | inhibition
27 | NC(=O)c1csc(C(=O)NC2CC2c2cccc(Cl)c2)c1 (centres undefined) | 27.2%
28 | O=S(=O)(Nc1cccc(Br)c1)c1ccc(Cl)s1 | 84.1% (active)
29 | COc1ccc(NC(=S)Nc2ccc(OC(F)F)cc2)cn1 | 36.5%
30 | CC(=O)c1cccc(CN2CCC(C(=O)Nc3ccc(-c4cccc(C)c4)cc3)CC2)c1 | 86.5% (active)
31 | Cc1cnc(NC(=O)c2cccc(OC(F)F)c2)s1 | -11.7%
32 | Cc1cc(=O)[nH]c(-n2nc(C3CC3)cc2NC(=O)COc2ccc(Cl)cc2)n1 | 100% (active)
33 | CN1C(=O)C(=Cc2cccc(OCc3ccccc3Cl)c2)C(=O)N(C)C1=O | 14.1%
34 | Cc1ccc(-c2nnc(SCC(=O)c3ccc4c(c3)OCO4)n2C)cc1 | 89.8% (active)
35 | O=c1c(Cl)c(Nc2ccc3c(c2)CCC3)cnn1-c1ccccc1 | 21.7%
36 | CC(C)(C)c1ccccc1NS(=O)(=O)c1ccc(Cl)s1 | 23.7%
37 | O=S(=O)(c1ccc(Cl)cc1)c1nc(Nc2ccc(F)cc2F)sc1Cl | 82.6% (active)
38 | CC1CCc2onc(C(=O)Nc3nc4ccccc4n3C)c2C1 (centres undefined) | 7%
39 | Fc1ccc(-c2cnc(CSc3nnnn3C3CC3)o2)cc1 | 8.58%
40 | Cc1cccc(CN(C)C)c1OC(=O)N(C)C | 3.93%
41 | C=CCNCC(=O)N(Cc1ccccc1)Cc1ccc(C)s1 | 21.1%
42 | CC1Cc2ccccc2N1C(=O)C1CCN(c2ccc(C#N)cn2)CC1 (centres undefined) | -4.71%
43 | O=C(COc1ccc(Cl)c2ccccc12)NCC(F)(F)F | 17.8%
44 | O=S(=O)(c1cccc(Br)c1)N1CCCN(c2ncc(C(F)(F)F)cc2Cl)CC1 | 45%
45 | CCc1ccc(CNC(=O)Nc2ccc(C#N)cc2)s1 | 56.1% (active)
46 | CC(C)n1c(=O)[nH]c2ccccc21 | 19.6%
47 | CC1=NOC(Cc2ccccc2)C(=O)N1Cc1ccc(C)cc1 (centres undefined) | 30.2%
48 | O=C1/C(=C\c2ccc(O)c(Cl)c2)CS(=O)(=O)C/C1=C/c1ccc(O)c(Cl)c1 | -0.82%
49 | COC(=O)C(C)Sc1nc2sc3c(c2c(=O)n1Cc1ccccc1)CCC3 (centres undefined) | 83.9% (active)
50 | O=C(Nc1nccn1CC1CC1)c1cc(F)c(Cl)cc1Cl | 94.8% (active)
51 | Cc1cc(C)c(NC(=O)c2cc(C)nc3c2cnn3C(C)C)c(C)c1 | 59.8% (active)
52 | N#Cc1ccccc1CNc1ccc(Br)cc1F | -19.6%

Row | Structure (SMILES) | inhibition
53 | N#Cc1cccc(COc2ccc(NC(=O)C3CCCO3)cc2F)c1 (centres undefined) | 91.9% (active)
54 | CN1N=C(CC(=O)Nc2ccc(-n3nccc3C(F)(F)F)cc2)CC1=O | 87.8% (active)
55 | COCc1cccc(C(=O)Nc2ccc(C(C)(C)C)cc2)c1 | 60.8% (active)
56 | CCOC(=O)CSc1nnc(Nc2ccc(C)cc2)s1 | -19.5%
57 | O=C(O)C1CCN(C(=O)c2ccc(-c3ccc(Cl)cc3)s2)CC1 | 1.69%
58 | CCOc1ccc(NC(=O)COC(=O)c2ccc(Cl)cc2O)cc1 | 94.7% (active)
59 | O=C(O)c1cccnc1Nc1ccc(Cl)c(Cl)c1 | 63.9% (active)
60 | CCOC(=O)N1CCN(C(=O)c2cc(COc3ccc(C)c(C)c3)on2)CC1 | 74.9% (active)
61 | COc1ccc(N(CC(F)(F)F)C(=O)CCl)cc1 | 84.1% (active)
62 | COC(=O)c1ccc(CN(Cc2ccc(OC)cc2)C2CC2)o1 | 54.7% (active)
63 | COC(=O)c1ccc(C(=O)NNc2nc3c(C)cccc3s2)cc1 | 99.7% (active)
64 | O=C1Oc2ccccc2C1=Cc1c(Cl)cccc1Cl | 59% (active)
65 | C=CCOc1ccccc1CN(C(=O)CCl)c1ccc2c(c1)OCCO2 | 37.2%
66 | COc1cccc(C(=O)NC(C)C23CC4CC(CC(C4)C2)C3)c1 (centres undefined) | 62.8% (active)
67 | CC(=O)NC1CCN(Cc2nc(-c3cccc(Oc4ccccc4)c3)oc2C)C1 (centres undefined) | 24.9%
68 | O=C(C=Cc1cccs1)NCc1ccc2c(c1)OCO2 | -6.77%
69 | Clc1ccc(CSc2nnc3nc[nH]n23)c(Cl)c1 | 90.4% (active)
70 | CN(Cc1cccc(O)c1)c1nccc(CCC(F)(F)F)n1 | 54.8% (active)
71 | O=C(Nc1cccc(-c2cccc(Cl)c2)c1)C1CCN(C(=O)C2CCCO2)CC1 (centres undefined) | 9.39%
72 | CN(Cc1cccc(Cn2cccn2)c1)Cc1cc(-c2ccccc2)no1 | 61.2% (active)
73 | O=S(=O)(NC1CCc2cc(F)ccc21)c1ccc2c(c1)CCC2 (centres undefined) | 10.6%
74 | O=C(c1csc(-c2cccnc2)n1)N1CCOC(c2ccc(Cl)cc2)C1 (centres undefined) | 61% (active)
75 | CCc1ccc(/C=C/c2nc3ccccc3[nH]c2=O)cc1 | 26.4%
76 | CC(C)(C)C(=O)NCCc1cn(-c2ccccc2)c2ccccc12 | 42.6%
77 | OCC1(CCc2ccccc2)CCCN(Cc2cc3ccccc3o2)C1 (centres undefined) | 23.5%
78 | COc1ccc(OC)c(-c2nc3ccc(Br)cn3c2NC2CCCCC2)c1 | 10.8%

Row | Structure (SMILES) | inhibition
79 | O=c1[nH]c(=S)[nH]c(O)c1N=Nc1ccc2c(c1)OCCO2 | 38.2%
80 | Cc1cc(/C=C(/Cl)c2nc(-c3cccs3)no2)cc(C)c1O | 32.2%
81 | C=CCN1C(=O)C(=O)N(CC2CCCCC2)C1=O | 43.2%
82 | COc1ccccc1Oc1cc(Cl)ncn1 | 53.5% (active)
83 | CC1Cc2ccccc2N1Cc1cccc(C(N)=O)c1 (centres undefined) | 25.1%
84 | CN(N=Cc1sc2ccccc2c1O)c1ccccc1 | -9.99%
85 | Cc1cc(C)nc(Nc2cccc(OCc3nc(-c4cccs4)no3)c2)n1 | 29.2%
86 | COc1ccc(-c2nnc(SCC(=O)NC(C)(C)C)o2)cc1 | 38.2%
87 | NC(N)=NN=CC(Cl)=Cc1ccccc1 | 85.8% (active)
88 | Cc1ccc(C(C)NC(=O)CN(C(=O)Cn2cnc(C)c2C)C(C)c2ccc(C)c(C)c2)cc1C (centres undefined) | 37.8%
89 | O=C(Cc1csc(COc2ccc(Cl)cc2)n1)NC12CC3CC(CC(C3)C1)C2 | 49.5%
90 | Cc1ccc(Nc2nc(C)c([N+](=O)[O-])c(N3CCOCC3)n2)c(C)c1 | 2.59%
91 | N#Cc1cnc(NCc2ccc(N3CCOCC3)c(F)c2)c(Cl)c1 | 5.19%
92 | CCc1nc(C)c(-c2nc(CCc3ccccc3)no2)s1 | 49.3%
93 | O=C(COc1ccc(F)cc1Br)NCCOc1ccc(Cl)cc1 | 77.7% (active)
94 | Cc1ccc(C(=O)Cn2nnc(-c3ccccc3C)n2)c(C)c1 | 90.1% (active)
95 | O=C(Nc1nc2c(s1)CCc1ccccc1-2)C1CC1 | 64% (active)
96 | Cc1ccc(-n2c(Cl)c(Cl)nc(Cl)c2=O)cc1 | 102% (active)
97 | COc1ccc(-c2ccc(C(=O)N3CCC(C(N)=O)C3)c(F)c2)cc1 (centres undefined) | 69.6% (active)
98 | Oc1c(C(c2ccncc2)N2CCOCC2)cc(Cl)c2cccnc12 (centres undefined) | 101% (active)
99 | COCC(C)Nc1ncnc2c1c(-c1ccccc1)cn2-c1ccc(OC)cc1 (centres undefined) | -15.1%
100 | CC(C)c1ccc2c(c1O)CC[C@H]1C3=C(CC[C@]21C)C(=O)OC3 | 45%
101 | COC(=O)c1ccc(CSc2ncnc3c2nnn3Cc2ccccc2)o1 | 26.9%
102 | c1ccc2c(c1)oc1c(NC3CCCCCC3)ncnc12 | 102% (active)
103 | CCn1c(C)c(C(=O)CN(C(=O)c2ccc(Br)cc2)C2CCCCC2)c(C)c1C(=O)OC | 22.6%
104 | O=C(OC1CCc2[nH]c3ncccc3c2C1)c1ccccc1 (centres undefined) | -5.27%
